# Compound activity: PubChem, National Center for Advancing Translational Sciences (NCATS)
# Sm TGR block: qHTS Assay for the Inhibitors of Schistosoma Mansoni Peroxiredoxins; AID 485364, 2010; hit rate 3% among 360,000; Potency, µM (highest dose often 114 µM), for the others: at the top dose activity change, negative = inhibition, most hits filed as inhibitors; Schistosoma mansoni thioredoxin glutathione reductase (TGR), Q962Y6; purified TGR, DTNB reduction, TNB absorbance 405 nm; note: potency is the fitted concentration of half-maximal effect; % is set by controls: 0 for no effect and ±100 for the full control effect; nearly all actives have a fitted effect of over 60% in size
#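 TGR 20 nM + NADPH 100 uM (dispensed conc.), cpd preinc 15 min RT; start with NADPH (500 uM addition) then DTNB (15 mM addition). Kinetic TNB absorbance, 405 nm filter. Four-parameter Hill fit across titration.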
# Shiga toxin inh: A qHTS for Small Molecule Inhibitors of Shiga Toxin. Vero cells, Shiga toxin protein synthesis inhibition reporter. inhibition, % at 38.7 µM. hit rate 9.2% among 290,000; in the data active = inhibition mostly above about 28%, no sharp cut-off; inactive = mostly below about 43%; note: 0% is about no effect
# LmPK inh: qHTS Assay for Inhibitors of Leishmania Mexicana Pyruvate Kinase (LmPK). Q27686. purified LmPK, Kinase-Glo ATP luminescence, 1 h. Potency, µM (highest dose often 57.5 µM), inactives show top-dose activity change, negative = inhibition, usual class: inhibitors. hit rate 0.37% among 290,000. AID 1721, 2009; note: potency is the fitted concentration of half-maximal effect; % is set by controls: 0 for no effect and ±100 for the full control effect
# Target sequence (Q27686 whole entry, looked up): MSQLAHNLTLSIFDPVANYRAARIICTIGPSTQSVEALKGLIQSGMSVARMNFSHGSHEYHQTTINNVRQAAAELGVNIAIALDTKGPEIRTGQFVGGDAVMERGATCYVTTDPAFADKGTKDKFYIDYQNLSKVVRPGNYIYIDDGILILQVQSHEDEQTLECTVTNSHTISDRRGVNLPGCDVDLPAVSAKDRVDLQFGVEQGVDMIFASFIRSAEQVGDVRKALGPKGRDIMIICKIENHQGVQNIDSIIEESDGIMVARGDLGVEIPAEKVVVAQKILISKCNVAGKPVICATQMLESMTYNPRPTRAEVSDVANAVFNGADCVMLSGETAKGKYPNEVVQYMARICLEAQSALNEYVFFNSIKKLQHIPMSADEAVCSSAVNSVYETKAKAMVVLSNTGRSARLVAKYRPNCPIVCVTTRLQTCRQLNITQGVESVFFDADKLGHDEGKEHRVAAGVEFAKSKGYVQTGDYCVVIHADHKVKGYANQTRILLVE
#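 In 50 mM imidazole pH 7.2 with 7 mM MgCl2, LmPK (0.1 nM) turned over PEP (0.5 mM) and ADP (0.1 mM) for 1 h at room temperature. Luciferase read-out of ATP.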
# FBPA Giardia inh: qHTS Assay for Inhibitors of Fructose-1,6-bisphosphate Aldolase from Giardia Lamblia. purified Giardia FBPA. hit rate 0.71% among 290,000. Potency, µM (series often up to 59.6 µM), without a hit: top-dose activity, negative = inhibition, most hits filed as inhibitors. AID 2451, 2010. A8B2U2; note: potency is the fitted concentration of half-maximal effect; % is set by controls: 0 for no effect and ±100 for the full control effect; nearly all actives have a fitted effect of over 55% in size
#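 Giardia FBPA (40 nM reagent) was preincubated 10 min at RT with compound (up to 57.5 uM final), then substrate plus GAPDH/TPI/NAD/arsenate coupling system with diaphorase/resazurin was added; resorufin fluorescence (525/598 nm) was read after 20 min.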
# Cycloheximide cs: Cycloheximide Counterscreen for Small Molecule Inhibitors of Shiga Toxin. cell reporter, cycloheximide protein synthesis inhibition counterscreen. max response, %. hit rate 12% among 300,000. AID 2314, 2010; in the data active = max response mostly above about 13%, no sharp cut-off; inactive = mostly below about 14%; note: read at 38.3 µM for the half of the compounds with a filed dose; 0% is about no effect
# TbPYK inhibitor: qHTS of Trypanosoma Brucei Inhibitors | pyruvate kinase (Trypanosoma brucei), Q57TT1 | TbPYK enzyme, Kinase-Glo Plus ATP luminescence, 45 min | Potency, µM (titrated, usually from 76.8 µM), for inactives: top-dose activity, negative = inhibition, actives largely listed as inhibitors | hit rate 0.12% among 410,000 | AID 624173, 2012; note: potency is the fitted concentration of half-maximal effect; % is set by controls: 0 for no effect and ±100 for the full control effect; nearly all actives have a fitted effect of over 50% in size
#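 In this concentration-response screen, enzyme-free wells defined baseline while DMSO plates tracked drift. Each reaction combined TbPYK, substrate, compound and 130 uM ADP for 45 min at room temperature. Kinase-Glo Plus luminescence gave the signal.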
# * = called active by the depositor; i = inactive; ? = inconclusive; nt = no result given; + = active, no number; [ ] = another dose, or the depositor's remark. The full list was thinned out, with hits kept by preference. Unless noted, calls come from the whole dose curve; as a rule, active = well fitted curve in the direction sought with a large enough effect; inconclusive = small, poorly fitted or top-dose-only effect, or another doubt; inactive = no such curve, though single readings can be large; an effect the other way counts as inactive or inconclusive.
SMILES,Sm TGR block,Shiga toxin inh,LmPK inh,FBPA Giardia inh,Cycloheximide cs,TbPYK inhibitor
O=C(Nc1ccc2c(c1)OCO2)C1CCCCC1,3%,38*,1%,5%,33*,-9%
CCOc1cccc2sc(N(Cc3cccnc3)C(=O)C3CCCCC3)nc12,10%,nt,nt,nt,nt,5%[15.4 µM]
O=C(CSC1=NCCS1)Nc1nc2ccccc2s1,-21%,81*,3%,0%,28*,-1%
COCCNC(=S)NN=C1CCC(c2ccccc2)CC1 (centres undefined),-26%,15,4%,?,-1,-2%
CC(=O)N1CCN(Cc2cc(=O)oc3cc(C)cc(C)c23)CC1,nt,nt,nt,nt,nt,7%
N#Cc1c(-c2ccccc2)ccnc1N1CCOCC1,nt,30,-1%,3%,12,-5%
O=C(O)CC1=C(Nc2ccccc2)C(=O)N(c2ccccc2)C1c1ccc(Br)cc1 (centres undefined),nt,79*,-7%,20%,25*,0%
O=C(Nc1nc2ccc(S(=O)(=O)N3CCCC3)cc2s1)c1cccs1,-2%,-2,?,6%,2,-26%
O=C(CCNC(=O)N1CC(=O)Nc2ccccc21)NCc1ccc(Cl)cc1,nt,nt,nt,nt,nt,1%
O=C(O)c1ccc(-c2ccc(-c3ccccc3)cc2)o1,nt,i,nt,12%[89.2 µM],2,nt
CC(=O)c1ccc(NC(=O)Cc2cccs2)cc1,-3%,nt,-1%,9%,28*,1%
CCOc1ccccc1-c1nc(Cn2c(=O)cc(C)c3c(C)nn(-c4ccccc4)c32)c(C)o1,-1%,nt,nt,nt,nt,-3%
C/C(=N\Nc1ccccc1[N+](=O)[O-])c1ccc(N2CCOCC2)cc1,-4%,86*,-3%,-6%,21*,-7%
O=C1c2ccccc2C(=O)N1CCCc1nc(-c2cccnc2)no1,4%,-6,2%,0%,-4,3%
Cc1ccn2cc(CCNC(=O)CC(C)(C)C)nc2c1,-10%,9,-4%,-6%,12,-2%
Cc1nn(CCOc2ccccc2)c(=O)n1-c1ccc(Cl)cc1,-2%,76*,9%,2%,30*,4%
CSc1nsc(SCC(=O)Nc2nc3ccccc3s2)n1,-7%,67*,1%,8%,30*,-2%
CC(=O)NC1=NN(C(C)=O)C(C)(c2ccc(C)o2)S1 (centres undefined),41%,22,-6%,0%,19*,2%
COc1ccc(/C=N/n2cc(-c3ccc(OC)cc3)nc2N)cc1,-1%,11,-1%,-1%,10,3%
Nc1c2c(nc3sc4c(c13)CCCC4)CCCC2,nt,107*,-3%,-8%,26*,-2%
O=C(CN1C(=O)C2C3C=CC(C3)C2C1=O)NCc1ccco1 (centres undefined),-15%,1,4%,-1%,2,-9%
CCC1CCCCN1C(=O)CCn1c(=O)oc2ccccc21 (centres undefined),nt,nt,nt,nt,nt,-2%
COc1cccc(/C=C2\SC(=S)N(CCCC(=O)Nc3ccc(C(=O)O)cc3)C2=O)c1,-23%,11,-6%,nt,17,1%
CC(C)(C)NC(=O)C(c1ccc(O)cc1)N(Cc1ccco1)C(=O)CCC(=O)Nc1ccccn1 (centres undefined),-10%,-4,7%,8%,-6,-19%
COc1ccc(NC(=O)CSC2CC(=O)N(c3ccc4c(c3)OCCO4)C2=O)cc1 (centres undefined),45µM*,9,-1%,0%,-1,-2%
SMILES,Sm TGR block,Shiga toxin inh,LmPK inh,FBPA Giardia inh,Cycloheximide cs,TbPYK inhibitor
CCn1ncc(Br)c1C(=O)Nc1cc(C(=O)OC)ccc1C(=O)OC,-7%,37*,-1%,-9%,15*,10%
Cc1ccccc1/C=N\NC(=O)c1csnn1,?,112*,-18%,-8%,60*,-19%
Cc1c(N)cccc1-c1nc2ccccc2[nH]1,4%,39*,-17%,-14%,52*,0%
Cc1noc(C)c1-c1ccc2ncnc(NCc3cccc(-c4ccccc4)c3)c2c1,0%,4,nt,6%,10,nt
O=C(CNc1ccccc1)N/N=C/c1ccc2c(c1)OCCO2,-2%,48*,-3%,2%,34*,4%
O=C(NCCOc1ccccc1)C1CCC(=O)N(CCc2ccc(Cl)cc2)C1 (centres undefined),-20%,33,-1%,nt,19*,-9%
O=C(O)c1cc2c([nH]c1=O)CCCC2,2%,-3,1%,7%,-3,2%
COc1ccccc1CNCc1ccc(C)cc1,6%,-2,-1%,?,0,5%
NC(=O)c1ccc(NC(=O)C2CCN(S(=O)(=O)Cc3ccccc3)CC2)cc1,-8%,nt,nt,nt,nt,0%
O=C1/C(=C/c2ccncc2)SC(=S)N1N1CCOCC1,0.89µM*,-4,4%,?,-4,-15%
NNc1ccccc1C(F)(F)F,-12%,63,2%,-10%,28*,0%
Cc1nn(-c2cccc([N+](=O)[O-])c2)c(N)c1-c1ccccc1,-1%,73*,2%,-6%,39*,-3%
O=C1CCC(C(=O)N2CCCC2)CN1CCc1cccc(F)c1 (centres undefined),0%,-8,3%,-10%,14,0%
Cc1ccccc1N(C)C(=O)c1noc2c1COc1ccccc1-2,0%,nt,nt,nt,nt,?
COc1ccc(-c2cn3c(n2)sc2cc(C(=O)Nc4cccc(SC)c4)ccc23)cc1,-5%,nt,nt,nt,nt,-3%
COC(=O)CCC(=O)c1oc2ccccc2c1N,5%,89*,-1%,7%,42*,-9%
Nc1ccccc1C(=O)/C=C/c1ccccc1,nt,nt,nt,-2%,nt,nt
c1ccc(-n2ncc3c2ncn2nc(-c4ccco4)nc32)cc1,?,46*,-1%,3%,38*,-14%
CC(=O)c1ccc(NC(=O)c2noc(C)c2[N+](=O)[O-])cc1,-18%,63*,-2%,nt,31*,3%
COC(=O)C1=C(C)N(Cc2ccccc2)C(=S)N[C@H]1CCc1ccccc1,-13%,3,-1%,-1%,-2,nt
C=CCn1cc(/C=N/Nc2nc3ccccc3[nH]2)c2ccccc21,-5%,74*,0%,4%,40*,-22%
Nc1ccc2nc(-c3cccc(-c4nc5ccc(N)cc5[nH]4)c3)[nH]c2c1,5%,-4,-1%,-21%,10,-5%
